What all share (assay): NCI-60 one-dose screen, 48 h (100 = growth as untreated, 0 = no growth, -100 = all killed)
Common to all, as to settings: 10 µM unless noted

Assay [1] has as its system SR leukemia.
Assay [2] deals with RPMI-8226 leukemia.
Assay [3] deals with OVCAR-8 ovarian.
Assay [4] has as its system OVCAR-5 ovarian.
Assay [5] deals with OVCAR-4 ovarian.
Assay [6] concerns SK-OV-3 ovarian.
Assay [7] relates to IGROV1 ovarian.
The test system of assay [8] is OVCAR-3 ovarian.
In assay [9] the test system is HS 578T breast.
Assay [10] deals with NCI/ADR-RES ovarian.
Assay [11] relates to T-47D breast.
For assay [12], the system named is BT-549 breast.
Assay [13] deals with MDA-MB-435 melanoma.
Assay [14] deals with SW-620 colon.
For assay [15], the system named is MCF7 breast.
Assay [16] deals with HCT-116 colon.
For assay [17], the system named is HCC-2998 colon.
The subject of assay [18] is KM12 colon.
The test system of assay [19] is MDA-MB-468 breast.

About 83,000 compounds went through this panel and 20% of them were active in at least one assay; those are over-represented in the sample as a whole.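 Treatment: one concentration, 48 hours, 96-well format. Scoring: percent growth, with anything below 10 considered active.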 Values without a mark were called inactive. Activity calls are given as the source filed them.

On to `COc1ccc2oc(=O)c(-c3csc(N/N=C(\C)c4cc(OC)c(OC)c(OC)c4)n3)cc2c1`, for which the growth in assay [1] was 70.4%; in assay [2], 72.9%; in assay [3] it was 86.2%; in assay [4] it was 109%; in assay [5], 86.5%; in assay [6] it was 172%. Also, the growth in assay [7] is 91.2%; in [8] it was 110%; in assay [9], 110%; in [10], 77.9%; in assay [11], 65.7%; in assay [12], 39%. For the same molecule, the growth in assay [13] was 99.2%; in assay [14] it was 108%; in [15], 79.8%; in assay [16] it was 92.2%; in assay [17], 112%; in [18], 87.6%. In addition, the growth in [19] is 79.9%.

As for `CCCCCCCCc1ccc(C(=O)Nc2ccc(C)c(OP(=O)(O)O)c2)cc1`, the growth in assay [1] was 81.9%; in assay [2], 50.6%; in assay [3] it was 100%; in [4], 120%; in assay [5], 88.9%; in [6], 115%. The growth is 110% in assay [7]; 96.2% in assay [8]; 91.6% in assay [9]; 97.5% in assay [10]; 90% in assay [11]; 88.9% in assay [12]. Moreover, the growth is 102% in assay [13]; 103% in assay [14]; 88.3% in assay [15]; 106% in [16]; 125% in assay [17]; 95.5% in assay [18]. In addition, in assay [19], the growth is 104%.

In the case of `O=C(NNC(=O)c1ccc(OCc2nc3ccc(Cl)cc3[nH]2)cc1)Nc1ccc(Cl)c(Cl)c1`, the growth is 69.3% in [1]; 102% in assay [2]; 24% in [3]; 83.8% in assay [4]; 64.5% in assay [5]; 77.1% in assay [6]. The growth in assay [7] is 84.5%; in [8], 82.7%; in assay [9], 81.9%; in assay [10], 94.1%; in [11], -1.89% (active); in [12], 119%. The growth in assay [13] is 26.7%; in assay [14] it was 47%; in [15], 37.7%; in assay [16], 26.1%; in [17] it was 70.1%; in assay [18] it was 33.8%. Also, the growth in assay [19] was -14.8% (active).

In the case of `O=C(NC(=S)N1CCN(c2ncnc3c2cnn3-c2ccccc2)CC1)c1ccc(F)cc1`, the growth in assay [1] is 8.59% (active); in [2], 76.3%; in assay [3], 67.8%; in [4] it was 92.8%; in assay [5] it was 45.8%; in assay [6], 69.1%. The growth is 79.4% in assay [7]; 113% in assay [8]; 70.5% in [9]; 71.8% in [10]; 66.6% in assay [11]; 86.2% in assay [12]. Further, the growth is 77.2% in assay [13]; 76.6% in [14]; 52.4% in [15]; 55.1% in [16]; 99.1% in assay [17]; 79.7% in assay [18]. Moreover, the growth in [19] is 66.7%.

Regarding `O=C(N/N=C/c1ccsc1)c1[nH]c2ccc(Br)cc2c1-c1ccccc1`, the growth in [1] is 2.42% (active); in [2] it was 1.5% (active); in assay [3], -49.4% (active); in assay [4], -57.4% (active); in assay [5], -30.8% (active); in [6], -36.9% (active). In addition, the growth in assay [7] is -57% (active); in assay [8] it was -72.9% (active); in assay [9], -13.3% (active); in assay [10], -42% (active); in [11], -21.6% (active); in assay [12], -86% (active). Also, the growth in assay [13] was -85.3% (active); in assay [14] it was -68% (active); in [15], -50.9% (active); in assay [16], -71% (active); in assay [17] it was -59.4% (active); in assay [18], -49.3% (active). For the same molecule, the growth in assay [19] is -25.6% (active).

Turning to `COC(=O)c1cc(C(=O)C(F)(F)F)n2c3ccccc3c3ccccc3c12`, the growth in assay [1] was 60.7%; in assay [2], 96%; in assay [3], 42.7%; in assay [4], 83.5%; in [5], 10.8%; in assay [6], 82.9%. Further, the growth in assay [7] was 40%; in [8] it was 82.9%; in assay [9], 41.7%; in [10] it was 67.7%; in assay [11], 64.4%; in assay [12], 85.9%. For the same molecule, the growth in [13] is 96.2%; in assay [14], 83.9%; in assay [15], 80.8%; in assay [16], 48%; in assay [17], 108%; in assay [18], 100%. Moreover, the growth in assay [19] is 60.8%.

Regarding `COc1cc(CNC(=O)C[C@H](C)CCC=C(C)C)ccc1OCc1cn(-c2ccc(Cl)cc2Cl)nn1`, the growth in [1] is 79.8%; in [2], 90.7%; in assay [3] it was 29.3%; in [4], 91.7%; in assay [5], 49.7%; in assay [6], 26.1%. The growth was 72.3% in assay [7]; 101% in [8]; 48.4% in assay [9]; 32.9% in [10]; 60.2% in assay [11]; 83.7% in assay [12]. The growth in [13] was 98.2%; in assay [14], 89.3%; in assay [15] it was 67.5%; in assay [16], 53.1%; in assay [17] it was 92.5%; in assay [18] it was 93.1%. In addition, the growth in assay [19] is 50.4%.

Consider `O=C(CSc1nnc(-c2ccc(-c3nc4ccc(Cl)cc4[nH]3)cc2)o1)Nc1ccc(Cl)cc1`, for which the growth in assay [1] is 0.703% (active); in [2], 8.59% (active); in assay [3], -31.3% (active); in [4] it was 49.3%; in assay [5] it was 19.1%; in assay [6] it was 81.1%. The growth in assay [7] is 51.2%; in assay [8] it was 5.34% (active); in [9], 14.1%; in [10] it was 11.4%; in assay [11] it was 47.5%; in [12] it was -9.75% (active). The growth in [13] is 8.45% (active); in assay [14] it was 4.33% (active); in assay [15], 19.1%; in assay [16] it was 5.5% (active); in assay [17], 67%; in [18] it was 18.8%. Besides, the growth in [19] was 72.4%.

Regarding `Cc1cc(C(NC(=O)C2CC3(CC(Nc4cccc5c4C(=O)N(C4CCC(=O)NC4=O)C5=O)C3)C2)c2ccc3c(c2)OC(F)(F)O3)c(O)c2ncccc12` (stereo not drawn), the growth in assay [1] was 10.6%; in assay [2], 15%; in assay [3] it was 4.53% (active); in [4] it was 35.1%; in [5], 35%; in [6], -4.52% (active). Moreover, the growth in [7] was 6% (active); in [8], 16.1%; in assay [9], 29.3%; in assay [10] it was 12.2%; in assay [11], 11.5%; in assay [12] it was 9.92% (active). The growth in assay [13] is 28.5%; in assay [14] it was 25.6%; in [15] it was 8.12% (active); in assay [16] it was 15.6%; in assay [17] it was 36.6%; in assay [18], 17.5%. In addition, the growth in assay [19] was -30.6% (active).

Turning to `COc1cc(C2CC(c3ccc(Cl)cc3)=Nc3c(N)nc(N)nc3N2)ccc1Oc1nc(Nc2ccc(F)cc2)nc(N(C)C)n1` (stereo not drawn), the growth in [1] was -47.5% (active); in assay [2], 15%; in [3] it was 65%; in assay [4], 96.6%; in [5], 29%; in [6], 79.3%. Besides, the growth in assay [7] was 34%; in assay [8], 65%; in assay [9], 54%; in assay [10] it was 41.4%; in [11] it was 71.3%; in [12] it was 62.4%. Further, the growth in [13] is 44%; in assay [14], 35.5%; in [15], 2.22% (active); in assay [16], -5.37% (active); in assay [17], -3.35% (active); in [18] it was 32%. In addition, the growth in [19] is -22.4% (active).

For `Nc1cc(-c2c[nH]c3ccc(Br)cc23)nc2cc(-c3c[nH]c4ccccc34)nn12`, the growth in [1] was 7.93% (active); in assay [2] it was 0.137% (active); in assay [3], -54.1% (active); in assay [4], -72.7% (active); in [5] it was -5.21% (active); in assay [6] it was -43.6% (active). Further, the growth was -77.1% (active) in [7]; -34% (active) in [8]; -12.4% (active) in assay [9]; -17.9% (active) in [10]; -60.5% (active) in [11]; -21.4% (active) in assay [12]. The growth in [13] was -75.1% (active); in assay [14], -83.2% (active); in assay [15] it was -66.8% (active); in assay [16], -78% (active); in [17] it was -78.2% (active); in assay [18], -65.4% (active). For the same molecule, in assay [19], the growth was -81.8% (active).

Consider `COc1ccc(/C=C/c2nc3ccccc3n3c(-c4cccc([N+](=O)[O-])c4)nnc23)cc1`, for which the growth was -33.3% (active) in assay [1]; -18.3% (active) in assay [2]; -43.6% (active) in [3]; -59.9% (active) in [4]; -14.6% (active) in assay [5]; 25.6% in assay [6]. Moreover, the growth in [7] was -69% (active); in [8], -77.4% (active); in assay [9], 12%; in assay [10] it was -27% (active); in [11] it was -7.62% (active); in assay [12], -87.5% (active). Besides, the growth was -46.5% (active) in assay [13]; -22.3% (active) in assay [14]; -64.5% (active) in assay [15]; -76.2% (active) in assay [16]; -84.5% (active) in assay [17]; -67.3% (active) in assay [18]. The growth in [19] is -65% (active).

(Values after PubChem BioAssay (NCI).)
